# An excerpt weighted towards active compounds, which were near 7.8% of everything screened.
# HCV inhibitor: inhibitors of hepatitis C virus infection; Potency, µM (titrated, usually from 41.8 µM), for inactives: at the highest dose activity change, negative = inhibition, actives largely listed as inhibitors; 340,000 tested, 3.4% active; Huh7.5.1 HCVcc-Cre infection, luciferase reporter, 44 h; active = well fitted inhibition curve with a large enough effect; inconclusive = small, poorly fitted or top-dose-only effect, or another doubt; inactive = no such curve, though single readings can be large or run the other way; also: potency is read from the fitted curve at half-maximal effect
#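 Luciferase read-out (15 sec integration) after a 15 min room-temperature substrate step quantifies HCVcc-Cre infection. Cells, 1,000 per well, had compound added 4 h post-plating, then virus at ~0.5 moi, and were cultured 44 h.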
# Marburg entry inh: Marburg virus entry inhibition; Marburg virus pseudotyped entry inhibition, cell reporter; 300,000 tested, 1.8% active; Potency, µM (highest dose often 37.8 µM), without a hit: at the top dose activity change, negative = inhibition, usual class: inhibitors; calls by dose curve; tested in HEK293 cells; also: potency is read from the fitted curve at half-maximal effect
# Vaccinia mCherry: vaccinia inhibition (mCherry reporter). Vaccinia virus mCherry reporter infection, fluorescence. Potency, µM (titrated, usually from 36.5 µM), for the others: at the highest dose activity change, negative = inhibition, most hits filed as inhibitors. 310,000 tested, 0.63% active. AID 720579; calls by dose curve; tested in A549 cells; also: potency is read from the fitted curve at half-maximal effect; nearly all actives have a fitted effect of over 35% in size
# HCMV inh: human cytomegalovirus inhibition | activity change, negative = inhibition, % at 57.5 µM | 410,000 tested, 4.5% active | HFF cells, HCMV-luciferase reporter, 72 h; active compounds read low; in the data active = activity change below about -60%; inconclusive = no clear call, values can overlap the other calls; inactive = above about -39%
#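 Two compound doses tested in HFFs infected with HCMV-luciferase, MOI 1 PFU/cell, 72 h at 37C. Lysate luminescence read with OneGlo; data normalized against buffer-only and 10uM Salinomycin inhibitor controls.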
# Vaccinia Venus: vaccinia inhibition (Venus reporter) | Potency, µM (doses to about 36.5 µM), without a hit: at the highest dose activity change, negative = inhibition, hits mostly inhibitors | Vaccinia virus Venus reporter expression, fluorescence | 330,000 tested, 0.46% active; calls by dose curve; tested in A549 cells; also: potency is read from the fitted curve at half-maximal effect; nearly all actives have a fitted effect of over 30% in size
# Lassa entry inh: blocks Lassa virus binding to or entry into cells; Lassa virus pseudotype entry inhibition, cell reporter; Potency, µM (titrated, usually from 37.9 µM), for inactives: top-dose activity change, negative = inhibition, hits mostly inhibitors; 300,000 tested, 1.2% active; calls by dose curve; tested in HEK293 cells; also: potency is read from the fitted curve at half-maximal effect; nearly all actives have a fitted effect of over 50% in size
# An asterisk follows results filed as active; i = inactive; ? = inconclusive; . = no result shown; [ ] = remark or other dose. % is scaled to controls: 0 for no effect and ±100 for the full control effect.
SMILES,HCV inhibitor,Marburg entry inh,Vaccinia mCherry,HCMV inh,Vaccinia Venus,Lassa entry inh
COc1ccc2c(c1)CCc1c(C(=O)Nc3c(C)nn(Cc4ccc(Cl)c(Cl)c4)c3C)noc1-2,.,4%[46.1 µM],-9%[7.34 µM],-88*,-9%[7.34 µM],-1%[46.1 µM]
c1ccc(COc2cccc(-c3cc4nc(NCc5ccc6c(c5)OCO6)ccn4n3)c2)cc1,.,.,-29%,22,-14%,.
Cc1ccc(NC(=O)CSc2nc(N)c3c4c(sc3n2)CSC(C)(C)C4)cc1,11µM*,?,-7%,33,?,21µM*
COC(=O)Cc1csc(Nc2ccc(Cl)cc2)n1,-10%,?,i,-21,-6%,19%
COc1cc(C(CC2=C(c3ccccc3)Cc3ccccc32)NC(=O)C(F)(F)F)cc(OC)c1OC (stereo not drawn),.,8%[14.2 µM],.,.,.,.
COC(=O)c1sccc1NC(=O)c1cccc(F)c1,-28%,5%[46.1 µM],-12%,23,-5%,-17%[46.1 µM]
COc1ccccc1CNC(=O)c1cc(C)nc2ccccc12,?,3%[46.1 µM],-10%,-2,-8%,-10%
CCN(CC)S(=O)(=O)c1ccc2oc(C(=O)NCc3ccccc3OC)c(C)c2c1,.,?,-16%,?,-12%,?
CCCC(C)C(=O)Nc1nc(C)c(-c2csc(Nc3ccc(Cl)cc3)n2)s1 (stereo not drawn),-7%[8.37 µM],.,?,-80*,?,.
Cc1ccc(C(=O)Nc2ncc(Cc3ccccc3)s2)o1,?,5.2µM*,.,-8,.,?
COc1cc(/C=N/N(c2ccccc2)c2ccccc2)ccc1O,?,0%,?,64,?,-22%
Cc1ccc(-c2csc(NC(=O)c3ccc(Br)cc3)c2C(=O)O)cc1,0%,1.3µM*,i,-95*,0%,?
O=C(CN(C1CCCCC1)S(=O)(=O)c1ccc(F)cc1)NCC1CCCO1 (stereo not drawn),?,-11%[46.1 µM],?,0,11µM*,?
CCOc1ccc2nc(SCC#N)c(C#N)cc2c1,-15%,?,.,-68*,.,-8%
CCOC(=O)Cc1csc(NC(=O)/C=C/c2ccccc2Cl)n1,?,?,-2%,-12,-23%,?
O=C(/C=C/c1cccc([N+](=O)[O-])c1)c1ccc([N+](=O)[O-])o1,11%[8.37 µM],.,?,-10,13µM*,.
O=C(Nc1ccc2nc(-c3cccs3)[nH]c2c1)c1cccs1,13µM*,-8%[46.1 µM],-6%,?,7%,18%
CCOC(=O)[C@@H]1[C@H]2COc3cc(OC)ccc3[C@H]2N2C(=O)N(c3ccc(C(F)(F)F)cc3)C(=O)[C@]12C,?,.,i,-88*,?,.
COCCCNCCCCOc1cccc(Br)c1,?,?,i,-11,-8%,0%
CC(=O)O[C@@]12CO[C@@H]1C[C@@H](O)[C@@]1(C)C(=O)[C@H](O)C3=C(C)[C@@H](OC(=O)[C@H](O)[C@@H](NC(=O)c4ccccc4)c4ccccc4)C[C@@](O)([C@@H](OC(=O)c4ccccc4)C12)C3(C)C (stereo partly drawn),0.32µM*,.,?,?,-21%,.
COCC(C)n1c(C)cc(C(=O)COC(=O)c2c(C)nn(-c3ccccc3)c2C)c1C (stereo not drawn),?,?,?,6,-27%,?
CCS(=O)(=O)c1ccc(OC)c(N=Nc2ccc(O)c3ncccc23)c1,?,?,?,?,-23%,?
S=C(NC1CCCCC1)N1CCN(C/C=C/c2ccccc2)CC1,8.9µM*,?,-26%,42,-20%,-24%
CCn1c2c(c(=N)c3c1CCC3)CCC2,2%,?,-11%,-84*,19%,2%
Fc1ccc(Nc2c3c(nc4nncn24)CCC3)cc1,.,-15%[46.1 µM],-12%,15,-3%,3%[46.1 µM]
SMILES,HCV inhibitor,Marburg entry inh,Vaccinia mCherry,HCMV inh,Vaccinia Venus,Lassa entry inh
O=C(CCN1C(=O)/C(=C/c2ccc(Cl)cc2)SC1=S)Nc1cccnc1,12%,5%[46.1 µM],-5%,-27,3%,5%[46.1 µM]
CCOc1ccc(Nc2ncnc3ccc([N+](=O)[O-])cc23)cc1,?,-13%[46.1 µM],-21%,-69*,-25%,2%
C=CCNC(=S)/N=c1/ccccn1CCC,1%,5%,.,-107*,.,.
N#Cc1c(-c2ccc(Cl)cc2)n(O)c2ccccc12,?,8.9µM*,?,.,?,13µM*
Cc1ccc(Cl)cc1N1CCN(C(=O)Cn2cnc3nc4c(cc3c2=O)CCCC4)CC1,.,.,-25%,-8,?,-17%[46.1 µM]
O=C(Cc1csc(NC(=O)Nc2cccc(Cl)c2)n1)NC1CCCC1,?,13µM*,-27%,-28,-28%,-14%
COc1ccc(CCN(C)Cc2ccncc2)cc1OC,5%,6%,.,0,.,-4%
Cc1oc(-c2ccccc2Cl)nc1CN1CCCC1c1ccc(F)cc1 (stereo not drawn),-13%,.,.,16,.,.
COc1cccc(OCc2cc(C(=O)NCC3CCCCC3)no2)c1,1%,.,.,35,.,.
Cc1ccc(S(=O)(=O)CCC(=O)N2CCN(c3ccc(Cl)cc3)CC2)cc1,?,-12%,.,-70*,.,-27%
COc1ccc(C(=O)Nc2nc(C)c(C)s2)cc1OC,-13%,?,.,12,-3%,5%
Cc1cc(C)n(CCc2nc3c4ccccc4nc(N4CCN(c5ccc(F)cc5)CC4)n3n2)n1,.,0%[46.1 µM],-20%,-15,-10%,.
COc1cccc(CNC(=O)CN2C(=O)CSc3ccc(S(=O)(=O)N(C)C)cc32)c1,.,.,-12%,-4,2%,?
Cc1cccc(OCC(=O)Nc2ccc3c(c2)nc(CCN2CCC(C)CC2)n3C)c1,?,.,.,-69*,.,.
COc1ccc(C2=NN(CCC(=O)NCCc3ccccc3)C(=O)CC2)cc1,.,.,-10%,14,-3%,-29%[46.1 µM]
CCC(C)NC(=O)c1ccc2nc(-c3cccs3)c(-c3cccs3)nc2c1 (stereo not drawn),.,.,-17%,.,-12%,.
Cc1ccc2nc(-c3cccc(N)c3)[nH]c2c1,-2%,?,-21%,66,-16%,?
COc1ccc2c(c1)c(/C=C/c1cc[n+](C)cc1)cn2C,-21%,.,?,-98*,28%,.
CCNS(=O)(=O)c1ccc(CCC(=O)O)cc1,10µM*,3%,i,-36,-8%,?
Cc1cccc(-n2ncc3c2CCCC3NC(=O)Cc2c(C)noc2C)c1C (stereo not drawn),8.9µM*,.,.,?,.,.
CCOC(=O)c1c(-c2ccccc2)oc2ccc(O)c(CN3CCN(C)CC3)c12,13µM*,?,?,-66*,?,?
Cc1cccc(CC(=O)N2CC(=O)Nc3ccc(C)cc3C2c2ccc(F)cc2)c1 (stereo not drawn),.,?,-10%,-12,-6%,?
COc1ccc(-c2c(C)nn3c(C(F)(F)F)cc(C)nc23)cc1,.,.,-6%,-16,-30%,.
Cc1cnc2ccc3ccccc3c2c1C,.,.,-12%,.,-18%,.

# Screening data as filed in PubChem.
